Source: PubChem BioAssay (NCI)
Compounds without any hit were thinned out: in the full panel of roughly 79,000, 15% have a hit. A number with no mark means an inactive call. Rule as the data show it: active = growth inhibition above about 70%; inactive = the rest.

assay: NCI Yeast Anticancer Drug Screen. Data for the CLN2oe strain (AID 163);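 also: 0% = growth of vehicle-only control cultures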; details: S. cerevisiae CLN2oe strain, at 1.2 µM, active compounds read high
Outline: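 Growth of a genetically modified yeast strain is measured after compound exposure and compared with cultures given vehicle alone.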

SMILES | growth inhibition
COc1nc2c(c(=O)n1C)N=C(c1ccccc1)[C@H](C(CC(=O)c1ccccc1)c1ccccc1)C(c1ccccc1)N2 (some centres not stated) | 10%
Cc1cc(-c2cc(C)c(O)c(C(C)(C)C)c2)cc(C(C)(C)C)c1O | -51%
Nc1cc(N)c(N=Nc2cccc3c(S(=O)(=O)O)cccc23)cc1N=Nc1cc([N+](=O)[O-])ccc1O | 4%
Nc1ccc(F)cc1S | -70%
Brc1ccccc1-c1ncc(-c2ccccc2)o1 | 0%
COc1cc(C2SCC(=O)N2c2ccc(-c3ccc(-n4c(-c5ccccc5)nc5ccccc5c4=O)cc3)cc2)ccc1O (configuration not stated) | -2%
Nc1ncnc2c1ncn2C1OC(CO)CC1O (configuration not stated) | 17%
COc1cc(CSc2ccc(O)cc2)cc(O)c1O | 6%
CCOC(=O)C1N=[N+](c2ccccc2)C(=O)/C1=C\n1c(=S)[nH]c2ccc([N+](=O)[O-])cc21 (configuration not stated) | 1%
CNC(=O)OCc1c(COC(=O)NC)c2n(c1C)-c1ccc(OC)cc1CCC2 | -12%
O=C(NNc1ccccc1)c1ccc(Cl)c(Cl)c1 | -7%
Cc1ccc(CC2(OCCN(C)C)CCC(C(C)(C)C)CC2)cc1 (configuration not stated) | -23%
CCCC/C=C/C(C)(C(=O)OCC)C(=O)OCC | -3%
CCc1c(Cl)c(C)cc(O)c1Cl | -7%
O=C(/C=C(/c1ccccc1)N1CCCCC1)c1ccccc1 | -6%
CCCC(=O)Oc1ccc(/C=N/NC(N)=S)nc1 | -5%
CCc1nc2ccc(NCCN(C)C)c3c(=O)c4ccccc4n1c23 | 18%
